Tests used:
Settings in all cases: concentration: 1 μM, replicates: in singlicate; n = 1
LCK = system: LCK
LIMK1 = system: LIMK1
LIMK2 = system: LIMK2
LKB1 = system: T1, LKB1
T1 construct: gene STK11

LOK = system: T2, LOK
T2 construct: gene STK10

LRRK2 = system: LRRK2
LTK = system: LTK
LYN = system: LYN
LZK = system: T3, LZK
T3 construct: gene MAP3K13

MAK = system: MAK
MAP3K15 = system: MAP3K15
MAP3K1 = system: MAP3K1
MAP3K2 = system: MAP3K2
MAP3K3 = system: MAP3K3
MAP3K4 = system: MAP3K4
MAP4K2 = system: MAP4K2
MAP4K3 = system: MAP4K3
MAP4K4 = system: MAP4K4
MAP4K5 = system: MAP4K5
MAPKAPK2 = system: MAPKAPK2
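Note: KINOMEscan kinase panel screen.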

SMILES	%Inh (LCK)	%Inh (LIMK1)	%Inh (LIMK2)	%Inh (LKB1)	%Inh (LOK)	%Inh (LRRK2)	%Inh (LTK)	%Inh (LYN)	%Inh (LZK)	%Inh (MAK)	%Inh (MAP3K15)	%Inh (MAP3K1)	%Inh (MAP3K2)	%Inh (MAP3K3)	%Inh (MAP3K4)	%Inh (MAP4K2)	%Inh (MAP4K3)	%Inh (MAP4K4)	%Inh (MAP4K5)	%Inh (MAPKAPK2)
Cn1cc(-c2ccc3c(c2)CCN3C(=O)Cc2cc(F)cc(F)c2F)c2c(N)ncnc21 [GSK2634140]	58%	0%	0%	0%	91.8%	0%	24%	0%	0%	23%	7%	10%	87%	50%	80%	0%	78%	0%	81%	7%
N#Cc1cnc2cc(-c3cnc(CNCCN4CCOCC4)s3)ccc2c1Nc1ccc(Oc2ccccc2)cc1 [GW664114]	99.7%	6%	0%	0%	88%	0%	0%	90%	76%	28%	0%	19%	65%	86%	99.2%	71%	98.9%	98.1%	99.6%	14%
Cc1cccc(Nc2nc(N[C@H]3CCCC[C@H]3N)ncc2C(N)=O)c1.Cl [GSK986310]	47%	15%	18%	0%	0%	21%	52%	34%	0%	27%	16%	17%	84%	71%	0%	98.4%	31%	74%	34%	19%
O=C(Nc1n[nH]c2nc(-c3cccc(O)c3)ccc12)C1CC1 [SB-711805]	25%	0%	0%	14%	15%	0%	12%	5%	0%	0%	15%	17%	14%	50%	0%	9%	0%	13%	0%	0%
CCn1c(-c2nonc2N)nc2c(-c3ccccc3)ncc(OCCCN)c21.O=C(O)C(F)(F)F.O=C(O)C(F)(F)F [GSK260205]	29%	1%	0%	0%	98.7%	28%	0%	0%	0%	0%	0%	17%	98.2%	97.7%	6%	3%	0%	76%	5%	13%
CN1CCN(Cc2ccc(NC(=O)Nc3ccc(N(C)c4ccnc(Nc5ccc(CS(C)(=O)=O)cc5)n4)cc3)cc2)CC1.Cl [GW827654]	82%	27%	31%	17%	99.9%	0%	46%	70%	42%	34%	100%	37%	59%	61%	96%	67%	95.5%	95.8%	82%	0%
Cc1ccc(Nc2ccnc(Nc3ccc(C)c(F)c3)n2)cc1O.Cl [GW582868]	59%	0%	0%	0%	5%	57%	0%	22%	24%	17%	0%	2%	0%	0%	40%	0%	96.8%	5%	2%	0%
COc1cccc(C2=C(Nc3cccc(O)c3)C(=O)NC2=O)c1 [SB-390771]	11%	9%	18%	0%	0%	0%	6%	24%	0%	25%	0%	0%	12%	0%	38%	8%	0%	4%	0%	17%
Cl.O=C(Nc1ccc(Oc2ccc3[nH]c(NC(=O)c4ccco4)nc3c2)cc1)Nc1cc(C(F)(F)F)ccc1F [GW683134]	98.4%	17%	0%	0%	99.7%	65%	74%	70%	0%	19%	0%	27%	7%	0%	0%	0%	17%	24%	32%	93%
CN(C)CCNS(=O)(=O)c1ccc(-c2ccnc3[nH]ccc23)cc1 [GSK977620]	23%	0%	0%	0%	0%	47%	4%	0%	0%	84%	14%	11%	49%	19%	0%	11%	31%	20%	8%	0%
O=C(Nc1n[nH]c2nc(-c3ccccc3)ccc12)C1CC1 [SB-708999]	9%	0%	31%	0%	30%	0%	0%	21%	2%	38%	3%	17%	6%	0%	28%	0%	1%	53%	12%	4%
CNc1nccc(-c2ccc3c(N)n[nH]c3c2)n1 [GSK2206003]	19%	0%	0%	5%	23%	1%	27%	0%	0%	29%	0%	14%	0%	0%	0%	54%	0%	13%	0%	0%
COC(=O)Nc1nc2ccc(Oc3ccc(CC(=O)Nc4cc(C(F)(F)F)ccc4F)cc3)cc2[nH]1 [GW680903]	22%	1%	7%	0%	78%	33%	0%	7%	28%	37%	0%	0%	0%	0%	8%	0%	0%	0%	0%	20%
COC(=O)Nc1nc2cc(Oc3ccc(NC(=O)Nc4cccc(SC)c4)cc3)ccc2[nH]1.Cl [GW697999]	68%	0%	4%	17%	99.4%	18%	0%	24%	23%	14%	0%	15%	1%	0%	0%	0%	0%	0%	0%	0%
CCNc1nccc(-c2c(-c3ccc(F)cc3)ncn2C2CCN(C)CC2)n1	11%	0%	7%	0%	0%	0%	0%	0%	0%	0%	0%	0%	0%	0%	0%	0%	0%	0%	0%	0%
CC(C)c1nc(-c2ccc(F)c(NS(=O)(=O)c3c(F)cccc3F)c2)c(-c2ccnc(Nc3ccc(N4CCOCC4)nc3)n2)s1 [GSK1804250]	99.6%	100%	100%	0%	99.3%	9%	6%	93.8%	58%	24%	26%	17%	13%	0%	23%	8%	22%	4%	58%	14%
Fc1cc(Cl)ccc1Nc1ccnc2cc(-c3ccc(CN4CCSCC4)o3)ccc12 [GW560106]	98.4%	0%	0%	11%	73%	22%	61%	74%	32%	32%	0%	6%	0%	0%	0%	0%	8%	40%	50%	5%

SMILES	%Inh (LCK)	%Inh (LIMK1)	%Inh (LIMK2)	%Inh (LKB1)	%Inh (LOK)	%Inh (LRRK2)	%Inh (LTK)	%Inh (LYN)	%Inh (LZK)	%Inh (MAK)	%Inh (MAP3K15)	%Inh (MAP3K1)	%Inh (MAP3K2)	%Inh (MAP3K3)	%Inh (MAP3K4)	%Inh (MAP4K2)	%Inh (MAP4K3)	%Inh (MAP4K4)	%Inh (MAP4K5)	%Inh (MAPKAPK2)
CCNC(=O)/C=C/c1n[nH]c2cc(Sc3ccccc3C(=O)NC)ccc12	11%	25%	11%	0%	27%	0%	0%	16%	14%	26%	5%	38%	20%	30%	3%	30%	65%	39%	24%	12%
COc1ccc(C2=C(Nc3cccc(O)c3)C(=O)NC2=O)cc1 [SB-390766]	0%	0%	10%	0%	0%	5%	30%	52%	6%	0%	0%	24%	0%	0%	0%	0%	0%	0%	0%	0%
Cc1ccccc1CC(=O)N1CCc2cc(-c3cn(C)c4ncnc(N)c34)ccc21 [GSK2603346]	30%	0%	0%	0%	89%	21%	23%	0%	0%	1%	20%	19%	88%	62%	90%	29%	97.8%	0%	88%	7%
Cc1nn2c(=O)cc(N3CCO[C@H](C)C3)nc2n1Cc1cccc(Cl)c1Cl [GSK2373693]	13%	0%	0%	0%	0%	18%	27%	0%	0%	15%	22%	66%	7%	0%	4%	0%	4%	17%	10%	12%
c1ccc(Oc2ccc(Nc3ccnc4cc(-c5ccc(CN6CCCCC6)o5)ccc34)cc2)nc1 [GW567143]	88%	0%	0%	6%	39%	35%	0%	6%	12%	4%	18%	8%	0%	0%	0%	0%	0%	13%	81%	3%
CC(C)(C)c1ccc(C(=O)Nc2cn3cc(-n4ccnc4)ccc3n2)cc1	0%	0%	10%	0%	0%	12%	0%	10%	0%	18%	68%	12%	17%	0%	15%	30%	0%	6%	0%	0%
Cc1ccc(O)cc1Nc1ccnc2cc(-c3ccc(CN4CCCCC4)o3)ccc12 [GW557777]	99.7%	6%	8%	0%	17%	19%	0%	95.3%	0%	0%	7%	67%	29%	7%	0%	29%	0%	2%	3%	0%
COc1cc(Nc2nccc(N3CCC(NC(=O)Nc4ccc5c(c4)OCO5)C3)n2)cc(OC)c1OC (stereo not drawn) [GSK1379766]	32%	40%	13%	0%	0%	0%	74%	3%	24%	3%	0%	8%	0%	0%	29%	17%	0%	0%	0%	0%
COc1cc(Nc2ccnc3cc(-c4ccncc4)ccc23)cc(OC)c1OC.Cl [GW494610]	98.6%	0%	0%	0%	96.9%	27%	24%	67%	31%	20%	7%	8%	25%	30%	0%	13%	0%	83%	55%	13%
O=C(O)C(F)(F)F.O=c1[nH]ccc2nc(N[C@@H]3CCNC3)nc(Nc3ccc4c(c3)S(=O)(=O)CC4)c12 [GSK2181306]	40%	0%	0%	2%	97.2%	94.5%	29%	7%	6%	93.5%	49%	28%	85%	76%	34%	100%	96%	92.6%	95.6%	33%
O=C(O)C(F)(F)F.O=c1[nH]ccc2nc(N[C@@H]3CCNC3)nc(Nc3cc(Cl)cc(Cl)c3)c12 [GSK2188764]	0%	19%	13%	43%	70%	97.3%	31%	21%	7%	16%	26%	24%	81%	78%	19%	99.9%	77%	94.1%	76%	31%
CSc1ccc(NC2=C(c3ccc(Cl)cc3)C(=O)NC2=O)cc1 [SB-317658]	0%	11%	1%	54%	29%	43%	27%	26%	0%	37%	0%	0%	1%	29%	37%	12%	1%	16%	17%	1%
Nc1cccc(-c2ccc3c(N)n[nH]c3c2)c1 [GSK2193613]	9%	0%	12%	12%	0%	0%	0%	0%	0%	18%	0%	100%	0%	0%	4%	91.1%	1%	19%	0%	0%
Cc1ccc(NC(=O)c2ccnc(N3CCCCC3)c2)cc1-c1ccc(C(=O)NCC2CC2)cc1 [GW775610]	29%	0%	0%	34%	79%	0%	15%	0%	0%	13%	0%	0%	0%	0%	0%	0%	11%	0%	26%	12%
Nc1ncnc2scc(-c3ccc(NC(=O)Cc4cc(F)ccc4F)cc3)c12.O=C(O)C(F)(F)F [SB-731254-M]	54%	55%	96%	29%	81%	0%	71%	16%	0%	20%	24%	10%	82%	63%	22%	16%	54%	1%	70%	35%
CC(=O)Nc1cn2nc(Oc3cccc(NC(=O)c4cccc(C(F)(F)F)c4)c3)ccc2n1	99.5%	0%	14%	0%	90.1%	8%	0%	97.9%	0%	0%	0%	0%	0%	22%	19%	0%	91.7%	36%	90%	0%
